Experimental data: the supplement of paper PMC6555819

Columns and labels:
Experiment in all cases: PBM binding z-score (relative to random genomic background probes); higher = stronger binding; sequences stand for … in GC…GCGATTGACAGCGTAGAATGAAGG
[1] = test system: FXR:RXRa (NR concentration 270 nM, RXRa partner concentration 90 nM)
Outline: (§1)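 Scanned fluorescence from custom Agilent 4×180K protein-binding microarrays was regression-normalized. Binding z-scores use random background probes as reference. Ligand-free nuclear receptor dimers were incubated on the arrays for 1 h and detected with antibodies against each partner (one per run).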

[2] = test system: LXRa:RXRa (NR concentration 270 nM, RXRa partner concentration 90 nM)
Outline: as §1

[3] = test system: LXRa homodimer (NR concentration 270 nM)
Outline: as §1

[4] = test system: LXRb:RXRa (NR concentration 270 nM, RXRa partner concentration 90 nM)
Outline: as §1

[5] = test system: LXRb homodimer (NR concentration 270 nM)
Outline: as §1

[6] = test system: PPARa:RXRa (NR concentration 270 nM, RXRa partner concentration 90 nM)
Outline: as §1

[7] = test system: PPARg:RXRa (NR concentration 180 nM, RXRa partner concentration 90 nM)
Outline: as §1

[8] = test system: PPARg:RXRa 270nM:90nM, anti-RXR (NR concentration 270 nM, RXRa partner concentration 90 nM)
Outline: as §1

[9] = test system: PPARg:RXRa 30nM:10nM, anti-RXR (NR concentration 30 nM, RXRa partner concentration 10 nM)
Outline: as §1

[10] = test system: PPARg:RXRa 90nM:30nM, anti-RXR (NR concentration 90 nM, RXRa partner concentration 30 nM)
Outline: as §1

[11] = test system: PPARg:RXRa DBDmut IVT, anti-RXR (DBD mutation: RXRa K156A/R161A, NR concentration 270 nM, RXRa partner concentration 90 nM)
Outline: as §1

[12] = test system: PPARg:RXRa IVT, anti-PPARg (NR concentration 270 nM, RXRa partner concentration 90 nM)
Outline: as §1

[13] = test system: PPARg DBDmut:RXRa IVT, anti-PPARg (DBD mutation: PPARg1 K132A/R137A, NR concentration 270 nM, RXRa partner concentration 90 nM)
Outline: as §1

[14] = test system: PPARg DBDmut IVT, anti-PPARg (DBD mutation: PPARg1 K132A/R137A, NR concentration 270 nM)
Outline: as §1

[15] = test system: PPARg homodimer (NR concentration 180 nM)
Outline: as §1

[16] = test system: PXR:RXRa (NR concentration 270 nM, RXRa partner concentration 90 nM)
Outline: as §1

[17] = test system: PXR homodimer (NR concentration 270 nM)
Outline: as §1

[18] = test system: RARa:RXR (NR concentration 270 nM, RXRa partner concentration 90 nM)
Outline: as §1

[19] = test system: RARa homodimer (NR concentration 270 nM)
Outline: as §1

[20] = test system: RARb:RXRa (NR concentration 270 nM, RXRa partner concentration 90 nM)
Outline: as §1

| Sequence | PBM binding z-score [1] | PBM binding z-score [2] | PBM binding z-score [3] | PBM binding z-score [4] | PBM binding z-score [5] | PBM binding z-score [6] | PBM binding z-score [7] | PBM binding z-score [8] | PBM binding z-score [9] | PBM binding z-score [10] | PBM binding z-score [11] | PBM binding z-score [12] | PBM binding z-score [13] | PBM binding z-score [14] | PBM binding z-score [15] | PBM binding z-score [16] | PBM binding z-score [17] | PBM binding z-score [18] | PBM binding z-score [19] | PBM binding z-score [20] |
| --- | --- | --- | --- | --- | --- | --- | --- | --- | --- | --- | --- | --- | --- | --- | --- | --- | --- | --- | --- | --- |
| TCATATAGGTAAAGTTGAAAGTCGAACGATATGA | 0.231 | 0.886 | -0.186 | 0.68 | -0.123 | 2.11 | 1.9 | 3.23 | 3.72 | 3.52 | 3.68 | 2.66 | 1.6 | 1.18 | 0.5 | 0.661 | 0.0596 | 0.908 | 0.307 | 1.08 |
| ATATGTAGGTTATTGGGTCATTCAGTTTGCGCAT | 2.82 | 3.05 | 2.1 | 2.62 | 1.34 | 5.16 | 8.04 | 6.41 | 3.93 | 5.9 | 7.67 | 8.16 | 4.52 | 3.64 | 4.1 | 3.06 | 4.6 | 3.36 | 2.83 | 2.5 |
| TGTAAAAGTTCAAAGGTAACGTAAGTATCCACAC | 6.54 | 6.21 | 4.26 | 4.37 | 1.88 | 5.54 | 6.22 | 6.14 | 3.76 | 5.5 | 0.163 | 2.72 | 1.6 | 1.19 | 2.18 | 5.02 | 2.34 | 5.42 | 1.74 | 4.85 |
| GCTATTAGTTGAAAAGGCAACCGAATGATTCTCG | -0.25 | -0.013 | -0.222 | -0.163 | -0.383 | 0.216 | 0.532 | 1.07 | 0.168 | 0.651 | -0.116 | -0.52 | 0.324 | 0.295 | 1.02 | -0.0791 | 0.363 | 0.226 | 0.557 | 0.109 |
| ATCTCTAGGTAACACTCAGTTCAGTGAAGAACGC | 0.92 | 1.1 | 0.849 | 0.889 | 1.26 | 1.07 | 0.692 | 0.736 | 0.527 | 0.515 | 3.97 | 2.95 | 1.8 | 2.07 | 1.13 | 1.94 | 2.42 | 1.13 | 1.39 | 1.06 |
| ACAGAAAGGTGATGAAGGTAACTCAGGCTATCAT | 0.335 | 0.618 | 0.115 | 0.477 | -0.456 | 1.51 | 1.02 | 1.12 | 0.27 | 0.787 | 0.962 | 1.45 | 0.665 | 0.683 | 0.688 | 0.335 | 0.0962 | 0.91 | 0.63 | 1.74 |
| CATACTAGGTCAAGAGGTCAAAGTCCGCTTCCCG | 7.24 | 6.42 | 7.38 | 5.6 | 2.49 | 6.35 | 8.96 | 7.68 | 5.59 | 7.65 | 7.37 | 7.69 | 4.46 | 2.98 | 5.59 | 6.4 | 2.53 | 7.53 | 3.07 | 5.67 |
| TGAATGAGGTTAGAAGATCAGGGAACGTTGCAAA | 0.452 | 0.337 | -0.383 | 0.0743 | -0.188 | 1.59 | 0.84 | 1.29 | 0.759 | 0.966 | 0.481 | 1.07 | 0.215 | 0.423 | 0.0749 | 0.145 | -0.0637 | 0.485 | 0.14 | 0.954 |
| CCTACTGGGCCTAGGTCATTGATCAGTCAAAGCA | 0.983 | 1.42 | 0.403 | 1.31 | -0.469 | 1.77 | 0.62 | 1.47 | -0.181 | 1.03 | -0.391 | 1.13 | -1.99 | -1.42 | 1.21 | 0.949 | -0.0903 | 1.57 | -0.574 | 1.94 |
| CCTTACGGGTCACGACGTTATAGCACGACGAGCG | 6.55 | 4.13 | 0.322 | 3.66 | 0.374 | 5.69 | 6.15 | 5.93 | 2.65 | 4.97 | 3.85 | 4.92 | 0.866 | 0.177 | 1.83 | 3.57 | 0.0826 | 4.61 | 1.39 | 4.34 |
| TCTTGTAGAACAAAGGTTAAGAAAGCCGAAGCCT | 1.11 | 1.68 | -0.0357 | 1.97 | -0.155 | 4.32 | 7.84 | 7.99 | 7.71 | 8.74 | 2.26 | 3.87 | 0.00137 | 0.832 | 0.868 | 1.31 | -0.451 | 2.33 | 0.221 | 1.81 |
| TTACCAAGGTGAAGGGCGTTGATCCCTCTGTAGA | 0.622 | 0.629 | -0.192 | 0.495 | -0.575 | 1.47 | 0.846 | 2.19 | 0.835 | 1.69 | 1.73 | 2.43 | -0.0766 | -0.0935 | 0.279 | 0.365 | -0.351 | 0.762 | -0.0384 | 1.64 |
| TCGAGTATGTTACCAATGGGGCATTCAGCTTTCT | -0.179 | -0.268 | -0.402 | 0.416 | -0.279 | 0.256 | -0.157 | 0.416 | 1.14 | 0.894 | 1.25 | 0.121 | -0.168 | -0.0708 | -0.422 | 0.0821 | -0.273 | 0.0781 | -0.543 | -0.0471 |
| TCGAGTAGGTTACCAATGGCGCATTCAGCTTTCT | 0.273 | 0.571 | -0.489 | 0.382 | -0.736 | 0.977 | 0.185 | 1.23 | 1.11 | 1.17 | 3.69 | 2.51 | 0.479 | -0.462 | -0.236 | 0.00763 | -0.811 | 0.064 | -0.676 | 0.628 |
